# Results published in PubChem BioAssay AID720519 (National Center for Advancing Translational Sciences (NCATS), 2013).
# Records with an inconclusive call do not appear. A call without a number means that no potency is given here. The source made the active and inactive calls. Calls follow the shape of the dose curve; as a rule, active = well fitted activation curve with a large enough effect; inconclusive = small, poorly fitted or top-dose-only effect; inactive = flat fitted curve, though single readings scatter.
# Assay: qHTS for Inhibitors of Cell Surface uPA Generation: Confirmatory Assay for Cherry-picked Compounds
# Conditions: cell surface uPA activity generation, qHTS confirmation; series mostly up to 115 µM
# Outline: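 RAW 264.7 cells at 4000/well, incubated overnight, then treated with compounds. After 24 h at 37 C, viability was read by ATPlite luminescence. An increase in signal indicates blocked uPA-dependent LF entry.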
row,SMILES,Potency
1,COc1ccc(CNC(=O)C2(CC3CC(c4ccccc4)=NO3)CCNCC2)cc1 (configuration not stated),inactive
2,COc1ccc(NC(=O)/C(N=Nc2cc(S(=O)(=O)Nc3ccc(OC)cc3)ccc2OC)=C(\C)O)cc1,inactive
3,COCCN(CCOC)c1nc(-c2ccc(C)cc2)nc2ccccc12,inactive
4,Cc1cccc(C(=O)NC2CCN(CC(=O)N3CCOCC3)CC2)c1,inactive
5,O=C(N/N=C/c1cccnc1)c1ccccc1[N+](=O)[O-],inactive
6,COCc1c(C(=O)Nc2nc(C)cs2)oc2ccccc12,inactive
7,Cn1nc(C(C)(C)C)c([N+](=O)[O-])c1C(=O)N1CCOCC1,inactive
8,COc1ccc2cc(CCNC(=O)c3ccc4c(c3)OCO4)c(=O)[nH]c2c1,inactive
9,O=C(NCCc1ccccc1)C1CCC(=O)N(Cc2cccc(C(F)(F)F)c2)C1 (configuration not stated),inactive
10,CC1=C(C(=O)OCc2ccccc2)C(c2cccc([N+](=O)[O-])c2)NC(=O)N1 (configuration not stated),inactive
11,CCC1(CC)NC(=O)N(CC(=O)OCC(=O)c2cc(C)c(C)cc2C)C1=O,inactive
12,Cc1[nH]c2ccccc2c1C(=O)COC(=O)c1cccc(S(=O)(=O)N2CCCCC2)c1,inactive
13,COc1ccc2c(c1)c1nnc(SCC(=O)Nc3ccccc3F)nc1n2C,inactive
14,O=C(O)CCCC(=O)NCCCCc1ccccc1,inactive
15,CCOC(=O)c1c(C)oc2ccc(OC(=O)COc3c(F)c(F)c(F)c(F)c3F)cc12,inactive
16,OCCN(Cc1ccccc1)CC(O)COc1ccc2c(c1)OCO2 (configuration not stated),inactive
17,CCCN1CCN(C(=O)CCCn2c(C)c3cnn(-c4ccccc4)c(=O)c3c2C)CC1,inactive
